Results as given in ChEMBL document CHEMBL3988442, “University of Dundee, Small-Polar-MMV Screening Library” (2021).
Hit rate of the full screen: of about 48,000 compounds, about 13,000 (27%) showed an effect of 50% or more. Some of the results follow.

Test system: Wolbachia pipientis
Assay: Anti-Wolbachia Cell-Based Screen
Assay type: functional
Design: scale not given: in the data most compounds retested in dose-response had high values
Conditions: 5 µM

SMILES	Percent Effect
CC(=O)NCCCC(=O)NC(C)c1nnc2n1CCC2 (stereo not given)	91.49%
Cn1cc(C(=O)CC2CCCN2C(=O)c2cccc3ncccc23)cn1 (stereo not given)	103.8%
CCNc1ncc(C(=O)NCCCc2ccncc2)cn1	-5.909%
CN(C)C(=O)CN1CCC2(CCCN(c3ncc(F)cn3)C2)C1=O (stereo not given)	-17.79%
N#Cc1cccnc1NCCC1CCN(CC(F)(F)F)CC1	-14.98%
CC(=O)N1CC(=O)N(c2ccsc2)CC12CCN(Cc1ccccn1)C2.O=C(O)C(F)(F)F (stereo not given)	-6.842%
c1cnnc(NCC2CN(CCn3cncn3)CCO2)c1 (stereo not given)	-18.76%
FC(F)(F)c1ccc(CNC[C@H]2COCc3nc4cccnc4n32)cc1	-6.835%
Cn1ccnc(Nc2ccc3c(c2)CCN3C(=O)c2cccnc2)c1=O	-3.992%
Cc1cc(NC(=O)CN2CCc3nn(C)c(=O)cc3C2)no1	-3.841%
CCC1=N[C@@]2(CC[C@@H]3CN(C(=O)NCC(C)C)C[C@@H]32)C(=O)N1CC1CC1	11.23%
CC(C1CCN(Cc2cccc(OC(F)F)c2)CC1)N1CCOCC1 (stereo not given)	4.738%
Cc1ccc(CNc2nc(O)cc(C3CC(=O)N(C)C3)n2)cc1 (stereo not given)	96.21%
CCc1nnc(CN2CCC3(CCC(=O)N(C4CCCC4)C3)CC2)o1	8.44%
CC(=O)NCCNC(=O)NCCc1c(C)cc(C)cc1C	-0.992%
CCc1nnc2n1CCN(Cc1csc(Cc3ccccc3)n1)C2	110.3%
CCOc1ncnc2c1CCN(S(=O)(=O)CC)CC2	-16.86%
Nc1cc(-c2cncnc2C2CCN(C(=O)c3ccccc3)C2)ccn1 (stereo not given)	132.6%
CCN(CC)Cc1ccc(C(=O)N2CCCC2c2cnn(C)c2)o1 (stereo not given)	101.4%
CC(c1ccc(Cl)cc1)N1CCN(CCCS(C)(=O)=O)CC1 (stereo not given)	-1.134%
O=C(O)C1(Oc2cccc(F)c2)CCN(C2CCOCC2)CC1	114%
CCOc1ccc(C(=O)CCC(=O)NCc2csc(N)n2)cc1C	5.175%
CCc1nc(CN2CCC(C(=O)N(C)C)CC2)cs1	-2.315%
COc1cc(CN(C)C(C)c2ccccn2)cc2c1OCO2 (stereo not given)	-21.63%
CCC(=O)N1CCC2(CC1)CC(CC(N)=O)c1ccc(F)cc12 (stereo not given)	3.39%

SMILES	Percent Effect
Cc1nnc(SCC(=O)N2CCc3[nH]nc(C4CCC4)c3C2)o1	-25.51%
Cc1cnn(CCNCc2ccc(F)cc2Cl)c1	-9.942%
CCOc1ccc(CN2CCN(C(=O)c3ccc(C)n3C)CC2)cc1	6.046%
COc1ccc(-c2nc(CCNc3nnc(C)c(C)c3C#N)co2)cc1	14.52%
Cc1n[nH]c(C)c1NC(=O)c1cccc(OCC(F)(F)F)n1	9.795%
CCc1ccc(C(=O)N2CC[C@H](Oc3cccnc3C)[C@@H](O)CC2)cc1	61.09%
COc1cccc(-c2noc3c2CN(c2nc(C)ncc2C)CC3)c1	-35.21%
Cc1ccnc2c1NC(=O)CN2C(=O)CCc1ccccc1	5.988%
OC(COCc1cccs1)CSc1nnc2ccccn12 (stereo not given)	9.754%
CC(=O)NCc1nc(Cc2cccc(Cl)c2)nn1C1CCN(C)CC1	14.05%
Cc1cc(CNCC2CCCN(C(=O)OC(C)(C)C)C2)no1 (stereo not given)	-1.865%
N#Cc1nccnc1N1CCC(CSc2ccccc2)C1 (stereo not given)	-2.144%
Cn1cc(NC(=O)c2cccc(C(F)(F)F)c2)c(=O)n(C)c1=O	-3.646%
CN1CC2(CCN(C(=O)c3[nH]cnc3-c3ccccc3)C2)OC1=O (stereo not given)	-16.32%
CN(Cc1ccc2c(c1)OCCO2)C(=O)Cn1cccnc1=O	7.904%
CCc1cnc(NCC2OCCc3ccccc32)nc1 (stereo not given)	32.64%
Cc1[nH]c2c(F)cccc2c1CC(=O)NCCCNc1cccnc1	12%
C1CN(CCN2CCOCC2)CCN1	96.42%
O=C1N(Cc2cccc(F)c2F)CCCC1(O)CNCc1ccccn1 (stereo not given)	-29.29%
C[C@@H]1CN(C2CCN(c3ccccc3F)CC2)C[C@]1(C)O	-10.13%
CCOc1ccccc1C(=O)N1CCCC(O)(CN(C)C)C1 (stereo not given)	8.806%
Cc1ccc(CN2CCC3(CC2)OC(C(=O)N(C)C)c2ccccc23)o1.O=C(O)C(F)(F)F (stereo not given)	8.053%
Cn1nccc1C1CCN(Cc2cnn(-c3ccccc3)n2)CC1	-1.945%
Cc1cc(C(=O)NC2(C#N)CCCC2)c(C)n1-c1cccnc1	-8.526%
COCCN(Cc1sccc1C)C(=O)C1CCCN(C(N)=O)C1 (stereo not given)	10.64%

SMILES	Percent Effect
N#CCCN(c1ccccc1)S(=O)(=O)CC1CCCCO1 (stereo not given)	-2.973%
Cc1cc(C(=O)N2CCc3c(CN(C)C)nn(C)c3C2)[nH]n1	109.1%
c1ccc(Cn2cc(CNc3ncnc4c3CCNCC4)cn2)cc1	100.8%
Cc1cccnc1NC(=O)C1CCCN(c2cccc(C(F)(F)F)n2)C1 (stereo not given)	9.755%
CCn1nc2c(cc1=O)CN(CC(=O)Nc1cc(C(C)C)no1)CC2	-9.725%
CN(C)c1cc2c(nn1)CCN(C(=O)c1cc3ccccc3o1)C2	1.758%
c1cc(CCN2CCC(NCc3ccsc3)CC2)ccn1	-8.408%
O=C(O)C(F)(F)F.O=C1C[C@@H]2[C@H](CCN2Cc2ccco2)N1c1ccsc1	5.007%
COc1cc(C(=O)N2CCCS2(=O)=O)cc(Cl)c1OC	11.62%
NC(=O)N1CCc2ncc(CNC(=O)CC3CC3)n2CC1	111.4%
Cc1ccc(C(=O)N2CCc3c(COCC4CC4)cncc3C2)o1	-16.58%
CCC(=O)N1CC[C@H]2[C@H](C[C@@H](Cn3cccn3)N2c2nccs2)C1.O=C(O)C(F)(F)F.O=C(O)C(F)(F)F	119.1%
CCS(=O)(=O)N1CCO[C@H]2[C@H](OCC3CCCC3)CC[C@@H]21	-19.91%
Cc1cc(NC(=O)NCC(c2ccccc2)N2CCOCC2)n(C)n1 (stereo not given)	108.2%
Cc1nc(C)n(CC2CN(Cc3cccc(C#N)c3)CCO2)n1 (stereo not given)	2.978%
CC(C)(CNC(=O)c1ccco1)NC(=O)OC(C)(C)C	-7.413%
Cc1c[nH]c(C2CCCN(C(=O)CCc3c(C)n[nH]c3C)C2)n1 (stereo not given)	139.5%
COc1c(CNC2CCc3ccccc32)c(C)nn1C (stereo not given)	132.3%
CC(=O)N1CCN(c2nc3c(cnn3C(C)(C)C)c(=O)[nH]2)CC1	-9.111%
CC(C)(C)C(=O)N1CCCc2c(cnn2-c2ccccc2)C1	70.74%
CCOc1ccccc1N(C)Cc1nccn1C	-5.564%
COc1ccc2c(c1)nc1n2[C@@H](CNC(=O)c2ccccn2)COC1	1.575%
Cc1cnn(CC2CCCN2Cc2coc(-c3cccs3)n2)c1 (stereo not given)	-13.53%
Cc1nc(CCC(=O)NC2CCC2)cc(C2CCCNC2)n1 (stereo not given)	108.9%
CCN1CC(C(=O)N2CCN(CCn3cccc3)CC2)CC1=O (stereo not given)	-5.842%
